Laboratory results from the supplement of paper PMC6555819.

Columns and labels:
Experiment in all cases: PBM binding z-score (relative to random genomic background probes); higher = stronger binding; sequences stand for … in GC…GCGATTGACAGCGTAGAATGAAGG
[1] = system: RARg:RXRa (NR concentration 270 nM, RXRa partner concentration 90 nM)
Summary of the method: (§1)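 For binding z-scores, the reference was random background probes on custom Agilent 4×180K protein-binding microarrays. These arrays were incubated 1 h with ligand-free nuclear receptor dimers in PBS pH 7.4, 2% milk, 0.02% Triton X-100, 1 mM DTT, 0.2 mg/mL BSA and 0.4 mg/ml salmon testes DNA. Fluorescence was scanned after antibody detection of each partner (one per run) and regression-normalized.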

[2] = system: RARg homodimer (NR concentration 270 nM)
Summary of the method: as §1

[3] = system: RXRa DBDmut IVT, anti-RXR (DBD mutation: RXRa K156A/R161A, NR concentration 90 nM)
Summary of the method: as §1

[4] = system: RXRa homodimer (NR concentration 180 nM)
Summary of the method: as §1

[5] = system: THRa:RXRa (NR concentration 90 nM, RXRa partner concentration 90 nM)
Summary of the method: as §1

[6] = system: THRa homodimer (NR concentration 90 nM)
Summary of the method: as §1

[7] = system: VDR homodimer (NR concentration 270 nM)
Summary of the method: as §1

| Sequence | PBM binding z-score [1] | PBM binding z-score [2] | PBM binding z-score [3] | PBM binding z-score [4] | PBM binding z-score [5] | PBM binding z-score [6] | PBM binding z-score [7] |
| --- | --- | --- | --- | --- | --- | --- | --- |
| TATACAAGGTCAAAGGCCAGAGTACGAATGTCGA | 6.25 | 6.16 | 2.92 | 6.51 | 3.86 | 2.1 | 2.78 |
| ATATGTAGGTTGGGGTCATTCAGAAAGTAGGGAA | 5.15 | 3.36 | 3.69 | 7 | 4.34 | 3.84 | 6.23 |
| CGTACAAGGTCAAAGGTCAGTGAAGAGATGACGG | 8.95 | 8.28 | 4.22 | 10.5 | 4.71 | 2.58 | 4.13 |
| AATACAAGGTCATCGTAGGCCAGAGTACGCACAG | 6.21 | 6.23 | 3.94 | 6.37 | 4.47 | 2.74 | 4.03 |
| CCGAGTTGGTCAAGGTCACACACGCTATAGGTAC | 4.58 | 4.8 | 3.18 | 4.46 | 4.24 | 4.39 | 4.74 |
| CGAACTAGGTCAAAGGACATTGAAAGGCGACGTA | 4.1 | 4.34 | 1.63 | 3.33 | 2.82 | 0.495 | 0.442 |
| CCTAGTTGTTCAGGAGGTCACACACCGGATATGA | 4.48 | 4.35 | 1.15 | 4.73 | 3.62 | 2.81 | 3.5 |
| CCTACTCGGCCAAAAAGGTCATTGATGCCGATAA | 4.7 | 4.45 | 1.13 | 4.82 | 3.33 | 1.22 | 2.91 |
| ATCGAAAGGTCGACGAGGTGAGTAAACACCGTTT | 4.4 | 4.12 | 0.855 | 4.54 | 3.78 | 0.706 | 0.649 |
| CGTCCAAGGACAATGCTAGGTCAGTGAAAGCATT | 1.34 | 1.85 | 0.603 | 0.146 | 2.91 | 1.91 | 0.161 |
| TCTTGTAGGTCAATAGAGGTTAAGAAAGTGCGCT | 4.56 | 5.15 | 1.88 | 4.31 | 4.71 | 0.329 | 1.63 |
| CCTACTGGGCCATTCAGAGGGCATTGATCATATG | 1.43 | 0.891 | -0.189 | 0.134 | 0.0655 | -0.325 | 0.582 |
| ATATGTAGGTTAGCTGGGGTCATTCACACTAGGC | 4.14 | 3.12 | 1.95 | 5.25 | 5.01 | 3.56 | 5.37 |
| AATACAGGGTGACTAGGCCAGAGTAGGTACGAAT | 0.739 | 0.693 | -0.419 | 0.911 | 0.915 | 0.154 | 0.309 |
| ACTCGGATGACAAAGGTCAGAGCTACGCCAGTGA | 4.9 | 4.66 | 0.624 | 4.83 | 2.54 | 0.0278 | 1.1 |
| CAAACTAGGTCAAGAGGTCAAAGTTCGCTTCCCG | 8.33 | 7.43 | 3.49 | 8.33 | 4.67 | 2.78 | 5.53 |
| CGTCAAACTTCAACTAAGGTAACGTAAAGCACGC | 0.289 | 0.43 | 0.617 | 0.424 | 2.4 | 1.98 | 0.47 |
| CGAACTAGGTCAAGGACAGTAAATCTCCGCACGC | 4.01 | 4.54 | 1.47 | 2.55 | 3.16 | 2.01 | 0.575 |
| AGAATGAGGTTACTAAAGATCAGGGAAACGCTTG | 1.61 | 1.25 | 0.94 | 1.59 | 2.19 | 0.398 | 0.00246 |
| TCGTGTAGGTTACGGGGGCATTCAGGGATGAAGA | 4.09 | 3.31 | 2.75 | 3.35 | 4.09 | 2.66 | 3.98 |

| Sequence | PBM binding z-score [1] | PBM binding z-score [2] | PBM binding z-score [3] | PBM binding z-score [4] | PBM binding z-score [5] | PBM binding z-score [6] | PBM binding z-score [7] |
| --- | --- | --- | --- | --- | --- | --- | --- |
| ATCGAAAGGTCCAAGGTGAGTATACCCACCCGAA | 0.919 | 1.08 | 0.0908 | 0.853 | 1.35 | 0.653 | 0.214 |
| TCTCGGAGGACACAAAGGTCAGAGCTTTCCAGAG | 4.8 | 5.32 | 0.957 | 4.32 | 3.45 | 0.913 | 2.06 |
| CAAACTAGGTCACAGTGGTCAAAGTCCGTGCGTA | 4.19 | 5.18 | 1.51 | 3.32 | 3.17 | 1.43 | 1.23 |
| CGTTCAAGGTCAAAGGTCAGTGAAGAGATGACGG | 8.78 | 8.73 | 4.53 | 10.3 | 5.04 | 3.34 | 3.81 |
| CCTAGCAGGCCAATCTAGGTCACTCAAGGCTTGA | 1.5 | 1.85 | 0.439 | 0.64 | 4.18 | 1.57 | 0.1 |
| CACACTAGGTCACAGAGGTCAAAGTCCGTGCGTA | 7.55 | 8.04 | 3.26 | 8.19 | 4.84 | 3.29 | 7.03 |
| CGAACTAGGTCATTGACAGGACAATGAATAGTAA | 4.78 | 4.69 | 2.44 | 2.79 | 2.91 | 0.699 | 1.62 |
| TCTTGTAGATCAATAGAAGTTAAGAAAGTGCGCT | 0.119 | 0.155 | 1.24 | 0.537 | 0.00398 | -0.786 | 0.102 |
| CGAACTACGTCATCCAGGACAGTGAATACATTGA | 0.374 | 0.537 | 0.498 | 0.2 | 1.27 | 1.03 | 0.313 |
| CAAACTAGGTCAAGGTCTAAGTCGGTTTGTGCCA | 3.81 | 4.71 | 1.44 | 2.49 | 3.15 | 1.57 | 1.14 |
| CCTTACGGGTCCCTCCAGGTTATAGCATCGGAGT | 0.0762 | 0.0141 | -1.22 | 0.2 | 3.05 | 0.1 | 0.267 |
| CGAACGAGGTCATGAGTTGATAGCAAATGCCGAT | 6.18 | 6.02 | 4.6 | 6.87 | 4.26 | 3.07 | 4.41 |
| AGAATGGGGTTATACGTAGATCAGGGAAGAAAGT | 2.66 | 0.984 | 2.16 | 4.17 | 2.8 | 1.53 | 1.86 |
| GCTGCTAGGTCAACTGATGGCCAGCTAAAGCTCG | 4.59 | 5.33 | 1.01 | 2.75 | 2.89 | 0.674 | -0.329 |
| CCTTACGGGTCACGTGGTTATAGCACGACGAGCG | 5.5 | 5.1 | 1.32 | 6.08 | 3.04 | 0.0729 | 0.82 |
| TCGAGTAGGTCACGGGGGCATTCAGGGATGAAGA | 6.77 | 6.69 | 2.23 | 6.31 | 4.48 | 1.6 | 3.74 |
| ATCAAAAGGTCGAGGTGAGTATAGAGAAAGGGAA | 4.7 | 4.98 | 1.28 | 4.83 | 3.11 | 1.26 | 1.18 |
| AGAATGGGGTTACCAAAGATCAGGGAAACGCTTG | 2.9 | 1.43 | 1.25 | 4.79 | 3.07 | 0.513 | 0.217 |
| TATCAAAGTTCAAAGGTAACGTAAGTATCCACAC | 6.25 | 6.03 | 4.5 | 7.49 | 3.56 | 0.168 | 4.2 |
| CCGAGGAGGTTACGAGGGGGCATTCAGTGCGAAT | 4.21 | 3.17 | 2.24 | 3.28 | 4.49 | 0.537 | 3.87 |

| Sequence | PBM binding z-score [1] | PBM binding z-score [2] | PBM binding z-score [3] | PBM binding z-score [4] | PBM binding z-score [5] | PBM binding z-score [6] | PBM binding z-score [7] |
| --- | --- | --- | --- | --- | --- | --- | --- |
| CGTCCAAGGTCACGGTCAGTGAAAGAGACTCGAA | 7.19 | 8.03 | 4.12 | 7.6 | 4.29 | 3.63 | 2.8 |
| CGAACTAGGTCTAAGGACAGTGAAAGGCGACGTA | -0.0449 | 0.382 | 0.0916 | 0.0481 | 2.65 | 1.96 | -0.112 |
| AGCGAAAGGTCGAGGTGAGTATAGAGAAAGGGAA | 4.32 | 4.24 | 0.946 | 4.46 | 2.89 | 0.747 | 0.467 |
| CTATGTGGGTTAAGGGGGTCATTCAGTTTGAAAG | 5.36 | 4.42 | 3.34 | 6.11 | 4.29 | 3.69 | 6.5 |
| TAGCCTAGGTCATGCGGGCCAATATAGTGTCGGC | 3.98 | 4.36 | 0.554 | 3.1 | 3.14 | 0.979 | 0.902 |
| GGAACGAGGTCATTCGAGTTGATAGCATGGCGAT | 6.09 | 6.21 | 4.87 | 7.11 | 4.76 | 2.26 | 6.31 |
| CGTCCGAGGTCATAGGAGGTCAGTGAAGACAGAT | 7.12 | 7.76 | 4.48 | 7.49 | 5.37 | 3.58 | 5.17 |
| TAGCCTAGGTCATTCAGGGGCCAGCATAGAAAGC | 6.31 | 4.44 | 1.98 | 2.92 | 3.55 | 0.61 | 1.44 |
| TCTATTAGTTGATTAGGGCAACCGAAACAGCGGA | 0.66 | 0.733 | 1.18 | 0.678 | 0.697 | 0.563 | 0.736 |
| ACTAGTTGGTCAGCTGAGGTCACACCCAATTCGG | 3.85 | 3.86 | 1.34 | 3.47 | 5 | 4.84 | 2.67 |
| CGAACTAGGTCGAGGACAGTGAATCTCCGCACGC | 0.749 | 1.36 | 0.54 | 0.381 | 2.11 | 1.45 | 0.0594 |
| CGTCCAAGGTCTAGGTCAGTGAAAGAGACTCGAA | 1.6 | 2.4 | 0.323 | 0.486 | 1.86 | 0.936 | 0.00097 |
| CCTAGTTGGTCAAGGTCACACCCGCTATAGGTAC | 4.26 | 4.56 | 1.78 | 4.2 | 3.94 | 4.24 | 3.57 |
| ATATGTAGGTTATCGGGTCATACAGTTTGCGCAT | 3.64 | 2.84 | 1.67 | 3.87 | 3.68 | 2.82 | 3.52 |
| ATCGAAAGGTCGTGAGGTAAGTATACAGAAAGGC | 4.63 | 3.93 | 1.25 | 5.18 | 3.09 | 1.01 | 1.24 |
| AGAATGAGGTCATTAAGATCAGGGAATTGCGGTC | 5.83 | 5.03 | 4.81 | 6.72 | 4.38 | 3.69 | 4.67 |
| TAGCCTAAGTCATGCGGGCCAGTATAGTGTCGGC | -0.283 | -0.412 | -0.949 | -0.136 | -0.34 | -0.848 | -1.04 |
| ATATGTAGGTTATCTGGGGTCATTCAGACTAGGC | 4.51 | 3.58 | 2.58 | 5.88 | 5.46 | 3.91 | 5.88 |
| TTACCAAGGTGAAAGGTCGTTGCTGCACGCCTTG | 4.15 | 1.94 | 0.854 | 5.85 | 3.37 | 0.758 | 1.74 |
| CCTACTGGGCCACTAAAGGTCATTGATTCAGTGA | 4.48 | 4.5 | 0.757 | 4.87 | 3.61 | 0.905 | 2.62 |
